Screening results: PubChem, National Center for Advancing Translational Sciences (NCATS)
Sampled rows, rich in hits. Any-hit rate of the full collection: about 3.9%.
HepG2 viability: qHTS for Inhibitors of TGF-b: Cytotox Counterscreen | HepG2 CAGA-GFP viability, ATP luminescence, 18 h | AID 588856, 2011 | 410,000 tested, 0.76% active | Potency, µM (highest dose often 46.1 µM), inactives show at the highest dose activity change, negative = cytotoxicity, usual class: cytotoxic
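HepG2 CAGA-GFP cells (1000/well, DMEM with 1% FBS) received compound, then TGF-beta at 500 pg/mL final, and were incubated 18 hours at 37 degrees C. Viability was read by CellTiter-Glo luminescence. Media-only wells were set as complete cell-killing and DMSO as no toxicity.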
TGFb SMAD3 inh: qHTS for Inhibitors of TGF-b; HepG2 CAGA-GFP TGF-b/SMAD3 reporter, GFP fluorescence, 18 h; TGF-beta stimulated, 500 pg/mL final; Potency, µM (highest dose often 46.1 µM), for the others: at the top dose activity, negative = inhibition, hits mostly inhibitors; 410,000 tested, 1.2% active; note: % is set by controls: 0 for no effect and ±100 for the full control effect; nearly all actives have a fitted effect of over 65% in size
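Read-out: total well GFP (ex488/em500-530) summed from mean per-cell fluorescence. Cells: HEPG2 CAGA-GFP, 1% FBS DMEM, 18 h at 37 degrees C with 500 pg/mL final TGF-beta. Unstimulated wells served as the full-inhibition control; stimulated DMSO wells = 0%.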
HT1080 IDH1KD tx: qHTS for induction of synthetic lethality in tumor cells producing 2HG: qHTS for the HT-1080-IDH1KD cell line; HT-1080 IDH1 knockdown viability, ATP luminescence, 48 h; Potency, µM (top dose mostly 46.1 µM), for inactives: at the top dose activity, negative = toxicity, most hits filed as cytotoxic; 360,000 tested, 2% active;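 note: 0% = DMSO wells and -100% = cell-free medium wells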
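CellTiter-Glo luminescence after 48 h compound exposure at 37 degrees C of IDH1-knockdown HT-1080 cells in 5% FBS RPMI. %Activity scaled between DMSO wells and cell-free media wells, with curves fitted and assigned curve classes.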
S2 tox: Viability Counterscreen for Primary qHTS for Inhibitors of ATXN expression | S2 cells (HEK-293 line with an ATXN2-luciferase reporter) viability, CellTiter-Fluor protease fluorescence, 24 h | Potency, µM (titrated, usually from 56.7 µM), usual class: cytotoxic | 400,000 tested, 0.49% active | AID 651635, 2014; note: nearly all actives have a fitted effect of over 40% in size
HT1080-NT tox: qHTS for induction of synthetic lethality in tumor cells producing 2HG: qHTS for the HT-1080-NT fibrosarcoma cell line; HT-1080-NT fibrosarcoma viability, CellTiter-Glo ATP luminescence, 48 h; Potency, µM (top dose mostly 46.1 µM), for the others: top-dose activity, negative = less viability, usual class: cytotoxic; 360,000 tested, 1.6% active; AID 686970, 2013;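 note: NT is the 2HG producing partner of a matched IDH1 knockdown line; 0% = DMSO-treated cells and -100% = media-only wells without cells; nearly all actives have a fitted effect of over 55% in size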
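Fibrosarcoma NT cells, 750 per well in 5% FBS RPMI, were exposed to compound for 48 hours. Viability: CellTiter-Glo luminescence.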
ATXN2 expr inh: Primary qHTS for Inhibitors of ATXN expression. Potency, µM (highest dose often 57 µM), inactives show top-dose activity change, negative = inhibition, hits mostly inhibitors. AID 1745845, 2022. 360,000 tested, 0.72% active. HEK-293 ATXN2-luciferase reporter, luminescence, 24 h; note: % is set by controls: 0 for no effect and ±100 for the full control effect; nearly all actives have a fitted effect of over 55% in size
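ATXN2-luciferase reporter cells (luciferase flanked by upstream and downstream ATXN2 gene portions) were treated 24 h at 37 °C with compounds at up to 57 uM. SteadyGlo luminescence gave expression; GF-AFC fluorescence gave viability.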
An asterisk follows results filed as active; i = inactive; ? = inconclusive; nt = no result given. Calls come from the whole dose curve; as a rule, active = well fitted curve in the direction sought with a large enough effect; inconclusive = small, poorly fitted or top-dose-only effect, or another doubt; inactive = no such curve, though single readings can be large; an effect the other way counts as inactive or inconclusive. Potency is the fitted concentration of half-maximal effect.

SMILES	HepG2 viability	TGFb SMAD3 inh	HT1080 IDH1KD tx	S2 tox	HT1080-NT tox	ATXN2 expr inh
Cc1ccc(C)c(C(=O)N(Cc2nc(-c3ccc(Cl)cc3)no2)C(C)C)c1	-17%	10µM*	-18%	i	0%	?
COc1ccc(-n2nc(C(=O)Nc3ccc(C)cn3)c3c4ccccc4n(C)c3c2=O)cc1	-1%	10%	nt	i	nt	17%
Cc1ccc(C(=O)N/N=C(/CC(=O)c2cccs2)C(F)(F)F)cc1	-46%	?	?	?	26µM*	-18%
COc1ccc(-c2cnc(N)nc2-c2ccc(OCc3ccccc3)cc2O)cc1	-29%	13µM*	?	i	?	-7%
Clc1cccc[n+]1CCCCCC[n+]1ccccc1Cl	7%	-4%	nt	nt	nt	nt
COc1ccc(CCn2c(N)c(C(=O)NCc3ccco3)c3nc4ccccc4nc32)cc1OC	-48%	?	18µM*	i	?	?
COc1cc(NS(=O)(=O)c2ccc3[nH]c4c(c3c2)CCCC4)cc(OC)c1OC	-45%	?	nt	?	nt	?
CC(C)c1cc(NC(=O)CCl)on1	-50%	?	26µM*	?	18µM*	nt
Cc1sc(NC(=O)/C=C/C(=O)O)c(C(N)=O)c1-c1ccc(C(C)(C)C)cc1	-69%	?	21µM*	i	?	-16%
Cc1ccccc1C(=O)N1CC/C(=N\OS(=O)(=O)O)c2ccc(Cl)cc21	nt	nt	nt	i	nt	-2%
COC1=C2C[C@H](C)C[C@H](OC)[C@@H](O)[C@@H](C)C=C(C)[C@H](OC(N)=O)[C@@H](OC)C=CC=C(C)C(=O)NC(=CC1=O)C2=O	-41%	?	nt	nt	nt	nt
Cc1c(CN2CCC(CO)(CCOc3ccccc3)CC2)[nH]c2c(Cl)cccc12	-97%	?	18µM*	?	21µM*	?
CCCN1CCC(=O)N(CCSc2ccc(OC)cc2)CC1	-25%	-14%	23µM*	i	?	11%
Cc1noc(C)c1CSCC(=O)Nc1nc(-c2ccc(F)c(F)c2)cs1	-20%	?	-17%	?	?	22µM*
O=C(Nc1nnc(-c2ccc3c(c2)CCCC3)o1)c1c(F)cccc1F	-11%	3%	-24%	i	-14%	-2%
Cc1ccc(Cl)cc1N1CCN(S(=O)(=O)c2c(C)noc2C)CC1	-25%	-15%	-2%	i	3%	-22%
CC(=O)c1cccc(NS(=O)(=O)c2ccc(-c3cnc(C4CC4)o3)cc2)c1	-14%	-30%	?	?	21µM*	nt
CCc1nc2ccc(C(=O)N3CCN(c4ccccc4)CC3)cn2c1N(C)CCCc1ccccc1	16µM*	?	?	?	?	-13%
Cc1cccc(NC(=O)CSc2nc3ccccc3c3nc(CCn4cncc4C)nn23)c1	13µM*	?	nt	nt	nt	?
Cc1cccc(C)c1NC(=O)Cn1cnc2c(=O)n(C)c(=O)n(C)c21	10%	-4%	2%	i	-1%	2%
CCOc1ccc(C(=O)c2ccccc2C(=O)O)cc1OCC	10%	18%	0%	i	9%	2%
CC(C)CCNC(=O)c1ccc2c(c1)NC(=O)C(CS(=O)(=O)Cc1ccc(F)cc1)N2 (stereo unspecified)	-28%	?	nt	nt	nt	nt
Cc1cc(C)c2c(=N)c3ccccc3n(CCCCCCCCn3c4ccccc4c(=N)c4c(C)cc(C)nc43)c2n1	-94%	?	?	?	-28%	28µM*
CCc1nc2ccc(C(=O)Nc3cc(-c4ccccc4)ccc3OC)cn2c1N(CC)Cc1cccc(Br)c1	-20%	-9%	?	?	?	4%
Cc1ccc(Cn2cc(C(=O)c3ccc4c(c3)OCO4)c(=O)c3cc(C)ccc32)cc1	-18%	-22%	nt	?	nt	-39%
